These results are taken from PubChem BioAssay (EPA / NIEHS).

The structures appear in SMILES notation. Calls of active or inactive are those of the source. How the source made its calls: active means hit-call score of the fitted dose curve at least 0.9, where 1 is the maximum; inactive means score below 0.9.

Test system in the first test: not listed separately
As to the kind of experiment: ATG_Ets_CIS: Attagene CIS-FACTORIAL HepG2 Assay for human Erythroblast Transformation Specific (ETS) (AID 2282941). The settings on record: HepG2 ETS cis-reporter transcription, actives raise or lower the signal. Summed up: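 Steps: transfect HepG2 with multiple reporter units; treat compound 24 h; isolate RNA, DNase-treat, reverse-transcribe; PCR-amplify, label with 6-FAM, digest with HpaI; separate by capillary electrophoresis. Activity fitted both directions versus DMSO.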
Take `CCOS(=O)(=O)OCC`: the molecule was called inactive.

Turning to `ClC(Cl)(Cl)c1ccccc1`, the molecule was classed as inactive.

For the molecule `CC(C)(C)N(NC(=O)c1ccc(Cl)cc1)C(=O)c1ccccc1`, the result was inactive.

Regarding `CCN(CC)c1ccccc1`, the result was inactive.

Regarding `CCCCN(CCCC)SN(C)C(=O)Oc1cccc2c1OC(C)(C)C2`, the outcome was inactive.

As to `CCOP(=S)(OCC)SCSCC`, the molecule was called inactive.

As for `CCCCCCCc1ccc(O)cc1`, the result was inactive.

`O=C(O)C=CC(F)(C(F)(F)F)C(F)(F)F`: the call was inactive.

In the case of `CC(Cc1ccc(OCC(=O)O)cc1)NCC(O)c1csc(C(F)(F)F)n1` (stereo not drawn), the outcome was inactive.

On to `CCC(C)(C)c1ccc(O)cc1`, for which the result was inactive.

On to `O=S(=O)(F)C(F)(F)C(F)(F)C(F)(F)C(F)(F)C(F)(F)C(F)(F)C(F)(F)C(F)(F)F`, for which the outcome was inactive.

The term AC50 denotes the concentration giving half of the maximal activity seen. For `N#Cc1c(-c2ccc(Cl)cc2)[nH]c(C(F)(F)F)c1Br`, the AC50 is 19.8 µM (active).

For the molecule `O=P(Oc1ccccc1)(Oc1ccccc1)Oc1ccccc1`, the result was inactive.

Take `O=[N+]([O-])c1ccc(Cl)c(Cl)c1`: the result was inactive.

Regarding `C/C(=N\NC(=O)Nc1cc(F)cc(F)c1)c1ncccc1C(=O)O`, the result was inactive.

On to `Nc1ccc(Cl)cc1`, for which the outcome was inactive.

As to `CC(O)C#N` (stereo not drawn), the outcome was inactive.

As for `C=C(C)C(=O)OCC1CO1` (stereo not drawn), the call was inactive.

As for `CCCCN(CC)C(=O)SCCC`, the outcome was inactive.

Consider `CCCCN(CCCC)N=O`, for which the outcome was inactive.

As to `ClC(Cl)c1ccccc1`, the molecule was classed as inactive.

With `c1ccc2c(c1)sc1ccccc12`, the molecule was called inactive.

Regarding `Cc1ccc([N+](=O)[O-])cc1C`, the molecule was classed as inactive.

Take `CCC1(c2ccccc2)C(=O)N=C(O)NC1=O` (stereo not drawn): the outcome was inactive.

For the molecule `OCC(F)(F)OC(F)(F)C(F)(F)OC(F)(F)CO`, the molecule was called inactive.

For `CCOP(=S)(Oc1ccc([N+](=O)[O-])cc1)c1ccccc1` (stereo not drawn), the call was inactive.

With `CCOP(=S)(OCC)SCn1nnc2ccccc2c1=O`, the outcome was inactive.

As for `CC(C)(C)OOC(C)(C)C`, the molecule was classed as inactive.

On to `Nc1ccc(Sc2ccc(N)cc2)cc1`, for which the molecule was classed as inactive.

For `CN(C)C(=O)Cl`, the molecule was classed as inactive.

Take `CCCCc1ccc(O)cc1`: the result was inactive.

Consider `c1ccc(OP(Oc2ccccc2)Oc2ccccc2)cc1`, for which the outcome was inactive.

For `CC(Cl)(Cl)C(=O)O`, the outcome was inactive.

In the case of `OCC(F)(F)OC(F)(F)C(F)(F)OC(F)(F)C(F)(F)OC(F)(F)CO`, the molecule was classed as inactive.

As to `O=C(O)C1C(C(=O)O)C2(Cl)C(Cl)=C(Cl)C1(Cl)C2(Cl)Cl` (stereo not drawn), the molecule was called inactive.

Take `O=P1(N(CCCl)CCCl)NCCCO1` (stereo not drawn): the result was inactive.

Regarding `O=C(O)C(F)(OC(F)(F)C(F)(F)C(F)(F)F)C(F)(F)F` (stereo not drawn), the molecule was called inactive.

Consider `CCCCc1ccccc1`, for which the result was inactive.

On to `N#Cc1cc([N+](=O)[O-])ccc1N`, for which the molecule was called inactive.

In a further test the target is Hepatocyte nuclear factor 3-beta (Homo sapiens) (UniProt Q9Y261). As to the kind of experiment: ATG_FoxA2_CIS: Attagene CIS-FACTORIAL HepG2 Assay for human Forkhead box A2 (FOXA2) (AID 2282942). The settings on record: HepG2 cis-reporter transcription factor activity, 24 h; actives raise or lower the signal. An outline of the steps: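 24 h dosing of HepG2 bearing cis-reporter constructs; mRNA readout by RT-PCR/CE fluorescence; bidirectional fit, DMSO baseline.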
Hepatocyte nuclear factor 3-beta (Homo sapiens), sequence (Q9Y261 whole entry, looked up): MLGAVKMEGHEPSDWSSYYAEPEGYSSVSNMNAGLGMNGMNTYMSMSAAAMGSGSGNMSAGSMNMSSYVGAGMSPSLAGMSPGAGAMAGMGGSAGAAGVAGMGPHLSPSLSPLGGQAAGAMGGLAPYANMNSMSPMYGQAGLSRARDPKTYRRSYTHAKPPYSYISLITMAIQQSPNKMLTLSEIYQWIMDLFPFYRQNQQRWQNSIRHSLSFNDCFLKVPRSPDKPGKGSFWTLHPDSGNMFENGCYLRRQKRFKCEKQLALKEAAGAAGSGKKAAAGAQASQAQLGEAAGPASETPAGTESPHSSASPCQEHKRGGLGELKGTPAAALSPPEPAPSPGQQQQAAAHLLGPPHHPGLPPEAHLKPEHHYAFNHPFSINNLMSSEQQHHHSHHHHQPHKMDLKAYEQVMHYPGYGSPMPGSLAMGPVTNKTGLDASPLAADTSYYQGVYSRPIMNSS
Consider `CCOS(=O)(=O)OCC`, for which the call was inactive.

Turning to `ClC(Cl)(Cl)c1ccccc1`, the result was inactive.

Take `CC(C)(C)N(NC(=O)c1ccc(Cl)cc1)C(=O)c1ccccc1`: the result was inactive.

Turning to `CCN(CC)c1ccccc1`, the call was inactive.

In the case of `CCCCN(CCCC)SN(C)C(=O)Oc1cccc2c1OC(C)(C)C2`, the call was inactive.

As to `CCOP(=S)(OCC)SCSCC`, the result was inactive.

With `CCCCCCCc1ccc(O)cc1`, the outcome was inactive.

On to `O=C(O)C=CC(F)(C(F)(F)F)C(F)(F)F`, for which the call was inactive.

Turning to `CC(Cc1ccc(OCC(=O)O)cc1)NCC(O)c1csc(C(F)(F)F)n1` (stereo not drawn), the outcome was inactive.

With `CCC(C)(C)c1ccc(O)cc1`, the call was inactive.

For the molecule `O=S(=O)(F)C(F)(F)C(F)(F)C(F)(F)C(F)(F)C(F)(F)C(F)(F)C(F)(F)C(F)(F)F`, the call was inactive.

On to `N#Cc1c(-c2ccc(Cl)cc2)[nH]c(C(F)(F)F)c1Br`, for which the result was inactive.

In the case of `O=P(Oc1ccccc1)(Oc1ccccc1)Oc1ccccc1`, the molecule was called inactive.

Consider `O=[N+]([O-])c1ccc(Cl)c(Cl)c1`, for which the call was inactive.

Regarding `C/C(=N\NC(=O)Nc1cc(F)cc(F)c1)c1ncccc1C(=O)O`, the outcome was inactive.

Regarding `Nc1ccc(Cl)cc1`, the molecule was called inactive.

For the molecule `CC(O)C#N` (stereo not drawn), the outcome was inactive.

In the case of `C=C(C)C(=O)OCC1CO1` (stereo not drawn), the outcome was inactive.

`CCCCN(CC)C(=O)SCCC`: the molecule was classed as inactive.

As to `CCCCN(CCCC)N=O`, the outcome was inactive.

As for `ClC(Cl)c1ccccc1`, the molecule was called inactive.

Take `c1ccc2c(c1)sc1ccccc12`: the outcome was inactive.

Regarding `Cc1ccc([N+](=O)[O-])cc1C`, the outcome was inactive.

On to `CCC1(c2ccccc2)C(=O)N=C(O)NC1=O` (stereo not drawn), for which the molecule was classed as inactive.

With `OCC(F)(F)OC(F)(F)C(F)(F)OC(F)(F)CO`, the molecule was called inactive.

Regarding `CCOP(=S)(Oc1ccc([N+](=O)[O-])cc1)c1ccccc1` (stereo not drawn), the result was inactive.

For the molecule `CCOP(=S)(OCC)SCn1nnc2ccccc2c1=O`, the molecule was called inactive.

For the molecule `CC(C)(C)OOC(C)(C)C`, the call was inactive.

Turning to `Nc1ccc(Sc2ccc(N)cc2)cc1`, the molecule was called inactive.

As to `CN(C)C(=O)Cl`, the call was inactive.

Consider `CCCCc1ccc(O)cc1`, for which the outcome was inactive.

For the molecule `c1ccc(OP(Oc2ccccc2)Oc2ccccc2)cc1`, the call was inactive.

In the case of `CC(Cl)(Cl)C(=O)O`, the call was inactive.

Consider `OCC(F)(F)OC(F)(F)C(F)(F)OC(F)(F)C(F)(F)OC(F)(F)CO`, for which the molecule was called inactive.

As for `O=C(O)C1C(C(=O)O)C2(Cl)C(Cl)=C(Cl)C1(Cl)C2(Cl)Cl` (stereo not drawn), the molecule was classed as inactive.

As for `O=P1(N(CCCl)CCCl)NCCCO1` (stereo not drawn), the result was inactive.

On to `O=C(O)C(F)(OC(F)(F)C(F)(F)C(F)(F)F)C(F)(F)F` (stereo not drawn), for which the result was inactive.

For the molecule `CCCCc1ccccc1`, the outcome was inactive.

With `N#Cc1cc([N+](=O)[O-])ccc1N`, the result was inactive.
